From PubChem BioAssay
Activity calls are given as the source filed them.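 How the source made its calls: active means visual image review flags a hit and inhibition of aggregation exceeds 20%; inconclusive means visual hit but inhibition at or below 20%; inactive means no hit on visual image review.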

Experiment: inhibitors of mutant huntingtin aggregation, primary screen, imaging, exon1htt(103Q)mCFP cells, high-content imaging (AID 483);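 further: compound exposure lasted 3 days before fixation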;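 on nuclei count: percent of the per-plate median nuclei count of sample wells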
Conditions: exon1htt(103Q)mCFP cell line, aggregate imaging, at 2 µM; inhibition of aggregation: stronger effect = higher value; nuclei count: measured here: cell count, toxicity

SMILES | inhibition of aggregation | nuclei count [%]
Cc1ccc(-c2nnc(SC(C)C#N)n2N)cc1 (stereo not given) | -0.7% (inactive) | 95.1
CCOc1ccc2[nH]cc(C(=O)N3CCN(CC)CC3)c(=O)c2c1 | 4.7% (inactive) | 77.2
Cn1nnnc1SCC(=O)N1CCN(c2ccccc2)CC1 | 7% (inactive) | 97.4
CC(C)c1nc(N2CCN(C(=O)c3ccco3)CC2)c2c3c(sc2n1)CCCC3 | -12.3% (inactive) | 94.5
CCOc1ccc(OCC)c(NC(=O)CN2CCN(C(=O)c3ccco3)CC2)c1 | -12.3% (inactive) | 122
O=C(COC(=O)c1cc(S(=O)(=O)N2CCOCC2)cs1)c1ccccc1 | -9.6% (inactive) | 103
Cn1c(=O)c2c(-c3ccncc3)c3c(nc2n(C)c1=O)-c1ccccc1C3=O | -3.3% (inactive) | 98.9
Nc1c(N2CCCCC2)c(=O)[nH]c(=O)n1-c1ccccc1 | 3% (inactive) | 106
CC(=O)Nc1ccc(S(=O)(=O)N2CCN(C(=O)CCC3CCCC3)CC2)cc1 | -12.8% (inactive) | 96.2
COc1cccc(C2CC(c3ccccc3)n3ncnc3N2)c1 (stereo not given) | -12% (inactive) | 90.7
CCOc1ccc2oc(-c3ccccc3)c(C(=O)N3CCN(CCO)CC3)c2c1 | 2.8% (inactive) | 89.6
Cc1cc(NCCN2CCOCC2)n2nc(C)c(-c3ccccc3)c2n1 | -34.5% (inactive) | 118
COCc1cc(C)nc(Nc2ccc(C)cc2C)c1C#N | -34.1% (inactive) | 113
COc1ccccc1-c1nnc(SCC(=O)N2CC(C)CC(C)C2)o1 (stereo not given) | -3.7% (inactive) | 112
CC(=O)c1cc2c(cc1NC(=O)CN1CCN(C(=O)c3ccco3)CC1)OCO2 | 13.3% (inactive) | 44.6
COc1cccc(C2=NOC(C(=O)Nc3cc(C)nn3-c3ccccc3)C2)c1OC (stereo not given) | -1.5% (inactive) | 105
O=C(O)C1CCCN1c1ncnc2c1oc1ccccc12 (stereo not given) | 11.5% (inactive) | 101
Cc1ccc(OC(=O)CCC(=O)OCCCC(F)(F)C(F)(F)F)cc1 | 4.9% (inactive) | 103
O=S(=O)(c1cccc(S(=O)(=O)N2CCC(N3CCCCC3)CC2)c1)N1CCOCC1 | -6.3% (inactive) | 123
CNc1ccc(C(O)(C(F)(F)F)C(F)(F)F)cc1C(O)(C(F)(F)F)C(F)(F)F | -7.5% (inactive) | 103

SMILES | inhibition of aggregation | nuclei count [%]
Cc1cc(C)n2nc(SCc3nc4ccccc4[nH]3)nc2n1 | -29.8% (inactive) | 103
Cc1cccc(C(=O)N(C)c2nnc(-c3ccncc3)s2)c1 | 6.1% (inactive) | 74.3
CCOC(=O)c1c(C)n(C)c2c(C)cc(O)c(OC(C)=O)c12 | -6.8% (inactive) | 96.7
C=CCOC(=O)C1=C(C)NC(=O)NC1c1cn(-c2ccccc2)nc1-c1cccs1 (stereo not given) | 13.7% (inactive) | 87.3
CCOc1ccccc1NC(=O)C1CCCN(S(=O)(=O)c2cccc3cccnc23)C1 (stereo not given) | 14.7% (inactive) | 124
CCOc1ccccc1Nc1nnc(SCC(=O)N2CCCC2)s1 | 12.1% (inactive) | 106
COC(=O)/C=c1\sc2ncnn2c1=O | 6.6% (inactive) | 111
CN(C)CCNc1oc(-c2ccccc2F)nc1C#N | -11.1% (inactive) | 110
O=C(C1CCN(c2nnc(-n3cccc3)s2)CC1)N1CCN(Cc2ccc3c(c2)OCO3)CC1 | -39.4% (inactive) | 115
COc1ccccc1NC(=O)C1(C)Cc2ccccc2C(=O)O1 (stereo not given) | -26.4% (inactive) | 119
O=C(Cn1cnc2c(cnn2-c2ccc(F)cc2)c1=O)N1CCN(c2ccccc2)CC1 | -0.4% (inactive) | 90.7
Cc1ccnc(N2CCN(C(=O)CSc3nc4ccccc4nc3N3CCCCC3)CC2)c1 | -14.3% (inactive) | 113
Cc1cccc(C)c1NC(=O)c1cc(S(=O)(=O)N2CCOCC2)ccc1F | -3.7% (inactive) | 56.5
Cc1cc2ccccc2n1CCNC(=O)C1CC1 | -3.6% (inactive) | 107
COc1ccc(C)cc1NC(=O)CCN1CCCC1 | 7.8% (inactive) | 87.6
COCCn1nnnc1C(c1ccc(OC)cc1)N1CCN(c2ccccc2F)CC1 (stereo not given) | -4.8% (inactive) | 131
CCOc1ccc(NC(=O)CCN2CCN(c3ccccc3)CC2)cc1 | 8.3% (inactive) | 101
CC(C)Cc1n[nH]c(=O)[nH]1 | -10.2% (inactive) | 113
CC(=O)C1=C(O)C(=O)N(C2CCCCC2)C1c1ccccc1 (stereo not given) | -19.1% (inactive) | 104
Cc1nn(-c2ccccc2)c2c1C(O)n1c(nc3ccccc31)S2 (stereo not given) | 8.2% (inactive) | 83
